The text below walks through data of PubChem BioAssay (EPA / NIEHS).

Structures are written as SMILES. Calls of active or inactive are those of the source. Rule for the calls: active = hit-call score of the fitted dose curve at least 0.9, where 1 is the maximum; inactive = score below 0.9.

Test [1] can be described thus: ATG_M_32_CIS: Attagene CIS-FACTORIAL HepG2 Assay for M32 Transcription Factor (Internal Marker) (AID 2282949).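 Note: background control marker of the multiplexed CIS panel rather than a real target.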 Conditions: HepG2 Attagene cis-factorial M32 reporter, mRNA; actives raise or lower the signal. Summed up:
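HepG2 transfectants (cis-regulated reporter transcription units) dosed 24 h. Reporter mRNA by RT-PCR plus CE, analysed as gain or loss relative to DMSO.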

A short description of test [2]: ATG_M_06_CIS: Attagene CIS-FACTORIAL HepG2 Assay for M06 Transcription Factor (Internal Marker) (AID 2282950). Conditions: HepG2 Attagene CIS-FACTORIAL M06 internal marker reporter; actives raise or lower the signal. The method, boiled down:
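Steps: transfect HepG2 with multiplexed cis-element reporter constructs; dose chemical 24 h; extract RNA with DNase treatment; reverse-transcribe, PCR-amplify, 6-FAM label, HpaI digest; separate fragments by capillary electrophoresis. Activity fitted both directions versus DMSO.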

Test [3] addresses Hypoxia-inducible factor 1-alpha (Homo sapiens) (UniProt Q16665). Kind of test: ATG_HIF1a_CIS: Attagene CIS-FACTORIAL HepG2 Assay for human Hypoxia Inducible Factor 1 (HIF1A) (AID 2282951). Conditions: HepG2 Attagene cis-factorial HIF1a reporter transcription; actives raise or lower the signal. The method, boiled down:
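Activity is fitted in both directions relative to DMSO. Reporter transcripts are read by RT-PCR, fluorescent primer extension and capillary electrophoresis after 24 h chemical treatment. The cells are HepG2 carrying transiently transfected cis-element-driven reporter units responding to endogenous factors.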

The target of test [4] is Hepatocyte nuclear factor 6 (Homo sapiens) (UniProt Q9UBC0). Kind of test: ATG_HNF6_CIS: Attagene CIS-FACTORIAL HepG2 Assay for human Hepatocyte Nuclear Factor 6 (HNF6) (AID 2282952). Conditions: HepG2 Attagene cis-factorial HNF6 reporter transcription; actives raise or lower the signal. Summed up:
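First, HepG2 cells were transfected with the multiplexed cis reporter library and dosed with chemical for 24 h. Next, RNA was reverse-transcribed, PCR-amplified and fluorescently labelled. Finally, HpaI-digested fragments were read by capillary electrophoresis.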

In test [5] the target is Heat shock factor protein 1 (Homo sapiens) (UniProt Q00613). Kind of test: ATG_HSE_CIS: Attagene CIS-FACTORIAL HepG2 Assay for human Heat Shock Transcription Factor 1 (HSE) (AID 2282953). The note with it: HepG2 HSE cis-reporter, Attagene RNA transcription; actives raise or lower the signal. Summed up:
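Cells were transfected with cis-element-driven reporter constructs, dosed for 24 h, then total RNA was reverse-transcribed and reporter cDNA amplified, FAM-labelled and digested with HpaI. Fragments were resolved by capillary electrophoresis; gain or loss was fitted against DMSO.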

Test [6] is described as follows: ATG_MRE_CIS: Attagene CIS-FACTORIAL HepG2 Assay for human Metal Responsive Element (MRE) (AID 2282954). Conditions: HepG2 MRE cis-reporter transcription, Attagene multiplex; actives raise or lower the signal. Summed up:
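Measured here is mRNA induction from an MRE cis-element reporter in HepG2 after 24 h, quantified by fluorescence of labelled RT-PCR products on capillary electrophoresis; gain- and loss-of-signal fits use DMSO as baseline.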

The nature of test [7]: ATG_PBREM_CIS: Attagene CIS-FACTORIAL HepG2 Assay for human Phenobarbital-responsive Enhancer Module (PBREM) (AID 2282955). Conditions: HepG2 PBREM cis-reporter, Attagene multiplexed transcription; actives raise or lower the signal. The method, boiled down:
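Endogenous transcription factor activity was read from reporter transcripts in transiently transfected human HepG2 liver cells after 24 h dosing. RT-PCR products were fluorescently labelled, HpaI-cut and sized by capillary electrophoresis; activity fitted bidirectionally against DMSO baseline.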

The target in test [8] is Paired box protein Pax-6 (Homo sapiens) (UniProt P26367). Kind of test: ATG_Pax6_CIS: Attagene CIS-FACTORIAL HepG2 Assay for human Paired Box 6 (PAX6) (AID 2282956). Conditions: HepG2 CIS-FACTORIAL PAX6 reporter transcription, RNA readout; actives raise or lower the signal. Summed up: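 DMSO-referenced bidirectional fits of reporter mRNA fluorescence; HepG2 with transient cis-promoter MRTUs, 24 h post-dose, RT-PCR plus capillary electrophoresis detection.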

Test [9] in a line: ATG_PXRE_CIS: Attagene CIS-FACTORIAL HepG2 Assay for human Pregnane X Receptor Element (PXRE) (AID 2282957). The note with it: HepG2 Attagene CIS-FACTORIAL PXRE reporter, mRNA; actives raise or lower the signal. The method, boiled down:
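After a 24 h chemical incubation, total RNA from transfected HepG2 cells was reverse-transcribed and reporter cDNA amplified, FAM-labeled, HpaI-digested and sized by capillary electrophoresis. DMSO served as baseline for bidirectional curve fitting.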

Test [10] in a line: ATG_PPRE_CIS: Attagene CIS-FACTORIAL HepG2 Assay for human Peroxisome Proliferator-activated Response Element (PPRE) (AID 2282958). The note with it: HepG2 PPRE cis-element reporter, Attagene transcription factor profiling; actives raise or lower the signal. The method, boiled down: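 Endogenous PPRE-driven transcription is measured in HepG2 cells carrying transfected multi-reporter constructs. Reporter transcripts are quantified by RT-PCR, HpaI digestion and capillary electrophoresis 24 h after dosing. DMSO baseline, bidirectional fit.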

Test [11] in a line: ATG_RORE_CIS: Attagene CIS-FACTORIAL HepG2 Assay for human RAR-related Orphan Receptor Element (RORE) (AID 2282959). Conditions: HepG2 Attagene cis-factorial RORE reporter, mRNA; actives raise or lower the signal. The method, boiled down:
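RORE reporter transcripts reflecting endogenous factor activity were read after 24 h compound exposure of transfected HepG2 cells, using reverse transcription, PCR, fluorescent labelling and capillary electrophoresis sizing. Gain or loss fitted against DMSO.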

Test [12] is described as follows: ATG_Sox_CIS: Attagene CIS-FACTORIAL HepG2 Assay for human SRY-box transcription factor (SOX) (AID 2282960). The note with it: HepG2 Attagene cis-factorial SOX reporter, mRNA; actives raise or lower the signal. Summed up: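 Reporter transcripts, measured by RT-PCR and capillary electrophoresis of labelled fragments, report endogenous SOX transcription factor activity. Transiently transfected human HepG2 cells receive chemical for 24 h; changes in either direction are fitted relative to DMSO.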

Test [13] deals with Transcription factor Sp1 (Homo sapiens) (UniProt P08047). Kind of test: ATG_Sp1_CIS: Attagene CIS-FACTORIAL HepG2 Assay for human Specificity Protein 1 (Sp1) (AID 2282961). The note with it: HepG2 Sp1 cis-reporter transcription, actives raise or lower the signal. The method, boiled down:
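Read-out is reporter transcript level, measured by RT-PCR and fluorescent capillary electrophoresis after 24 h chemical treatment. System: transiently transfected HepG2 cells reporting endogenous transcription factor activity; gain or loss fitted against DMSO baseline.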

Test [14] in a line: ATG_SREBP_CIS: Attagene CIS-FACTORIAL HepG2 Assay for human Sterol Regulatory Element Binding (SREBP) (AID 2282962). Conditions: HepG2 Attagene cis-factorial SREBP reporter, mRNA; actives raise or lower the signal. Summed up: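 In this cis-format assay, HepG2 liver cells express reporters controlled by promoter elements responsive to native transcription factors. Exposure lasts 24 h; reporter mRNA fluorescence from capillary electrophoresis gives the signal, fitted bidirectionally against DMSO.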

The target of test [15] is Signal transducer and activator of transcription 3 (Homo sapiens) (UniProt P40763). The test can be described thus: ATG_STAT3_CIS: Attagene CIS-FACTORIAL HepG2 Assay for human Signal Transducer and Activator of Transcription 3 (STAT3) (AID 2282963). Conditions: HepG2, Attagene cis-factorial STAT3 reporter transcription; actives raise or lower the signal. Summed up:
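Fluorescence intensity of 6-FAM-labelled reporter fragments, separated by capillary electrophoresis after RT-PCR, gave the signal. Cells were HepG2 transfected with cis-element reporter units and treated 24 h; fitting was bidirectional relative to DMSO.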

Test [16] in a line: ATG_TA_CIS: Attagene CIS-FACTORIAL HepG2 Assay for human TA Basal Promoter (AID 2282964). The note with it: HepG2 Attagene CIS-factorial TA basal promoter reporter; actives raise or lower the signal. Summed up: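 Steps: transfect HepG2 with MRTUs; dose 24 h; isolate RNA, DNase-treat, reverse-transcribe; PCR and FAM-label reporter cDNA; digest with HpaI 2h at 37 C; run capillary electrophoresis. Activity fitted both directions against DMSO.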

Test [17] in a line: ATG_TCF_b_cat_CIS: Attagene CIS-FACTORIAL HepG2 Assay for human T-Cell-Factor with beta-catenin (TCF/b-cat) (AID 2282965). Conditions: HepG2 TCF/beta-catenin cis-reporter transcription, actives raise or lower the signal. The method, boiled down:
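Cells of the HepG2 line carry transiently transfected reporter units whose promoters respond to endogenous factors. Twenty-four hours post-dosing, reporter mRNA induction is measured by fluorescent RT-PCR and capillary electrophoresis, with DMSO as baseline.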

Test [18] is described as follows: ATG_TAL_CIS: Attagene CIS-FACTORIAL HepG2 Assay for human TAL Basal Promoter (AID 2282966).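 Note: background control endpoint measuring basal TAL promoter reporter mRNA not a specific factor.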 Conditions: HepG2 Attagene cis-factorial TAL promoter reporter; actives raise or lower the signal. Summed up: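 Basal-promoter background-control endpoint from a multiplexed HepG2 reporter panel. Cells were exposed 24 h, then reporter mRNA was read by RT-PCR/CE fluorescence and fitted in both directions relative to DMSO.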

Test [19] can be described thus: ATG_TGFb_CIS: Attagene CIS-FACTORIAL HepG2 Assay for human Transforming Growth Factor (TGF) (AID 2282967). Conditions: HepG2 Attagene CIS TGFb reporter, mRNA transcription; actives raise or lower the signal. The method, boiled down: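 Cells were dosed for 24 hours, after which total RNA was reverse-transcribed and reporter sequences amplified, labeled and sized by capillary electrophoresis. Activity was fitted in both directions against DMSO.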

Test [20] is described as follows: ATG_VDRE_CIS: Attagene CIS-FACTORIAL HepG2 Assay for human Vitamin D Receptor Element (VDRE) (AID 2282968). The note with it: HepG2 VDRE cis-reporter transcription, actives raise or lower the signal. Summed up:
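Compounds were applied for 24 h to HepG2 cells transfected with promoter-regulated reporter units. Total RNA was reverse-transcribed, and reporter amplicons were fluorescently labelled and sized by capillary electrophoresis.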

Chain of Signal transducer and activator of transcription 3 (Homo sapiens) (P40763 whole entry, looked up, the tested form may be a part): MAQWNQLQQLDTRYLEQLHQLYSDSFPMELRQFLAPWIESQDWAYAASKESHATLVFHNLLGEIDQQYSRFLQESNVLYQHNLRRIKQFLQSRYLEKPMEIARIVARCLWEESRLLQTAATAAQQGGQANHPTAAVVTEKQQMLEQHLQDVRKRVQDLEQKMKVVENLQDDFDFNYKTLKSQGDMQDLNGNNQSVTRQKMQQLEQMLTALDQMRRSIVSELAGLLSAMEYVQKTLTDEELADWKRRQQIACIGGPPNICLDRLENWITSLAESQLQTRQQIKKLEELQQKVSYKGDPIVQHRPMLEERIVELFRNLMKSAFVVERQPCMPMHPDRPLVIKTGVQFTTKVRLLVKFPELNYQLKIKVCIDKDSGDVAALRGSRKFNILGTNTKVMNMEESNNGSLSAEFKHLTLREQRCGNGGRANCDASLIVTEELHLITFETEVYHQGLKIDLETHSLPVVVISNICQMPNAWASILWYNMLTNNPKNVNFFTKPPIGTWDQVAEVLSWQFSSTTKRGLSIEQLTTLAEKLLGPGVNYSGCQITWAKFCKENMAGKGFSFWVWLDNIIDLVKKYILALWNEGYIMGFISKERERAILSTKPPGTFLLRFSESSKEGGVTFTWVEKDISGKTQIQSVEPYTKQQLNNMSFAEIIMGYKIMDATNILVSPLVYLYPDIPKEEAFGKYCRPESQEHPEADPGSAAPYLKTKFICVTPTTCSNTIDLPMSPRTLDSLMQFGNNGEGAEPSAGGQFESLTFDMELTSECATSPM
Chain of Heat shock factor protein 1 (Homo sapiens) (Q00613 whole entry, looked up, the tested form may be a part): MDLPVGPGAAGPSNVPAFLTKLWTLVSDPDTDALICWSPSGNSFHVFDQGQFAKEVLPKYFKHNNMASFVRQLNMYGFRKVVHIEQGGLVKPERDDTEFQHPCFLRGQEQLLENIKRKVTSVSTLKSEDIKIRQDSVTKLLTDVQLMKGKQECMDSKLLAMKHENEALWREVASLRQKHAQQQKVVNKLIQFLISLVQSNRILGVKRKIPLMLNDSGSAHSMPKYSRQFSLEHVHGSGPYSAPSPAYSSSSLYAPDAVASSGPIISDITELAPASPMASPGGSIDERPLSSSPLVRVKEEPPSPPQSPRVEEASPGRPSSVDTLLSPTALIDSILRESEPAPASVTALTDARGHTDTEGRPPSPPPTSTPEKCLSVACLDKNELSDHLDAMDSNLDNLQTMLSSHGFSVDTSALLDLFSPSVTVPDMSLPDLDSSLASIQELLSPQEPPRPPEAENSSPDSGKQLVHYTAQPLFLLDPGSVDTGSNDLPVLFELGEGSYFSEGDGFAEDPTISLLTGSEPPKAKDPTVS
Chain of Paired box protein Pax-6 (Homo sapiens) (P26367 whole entry, looked up): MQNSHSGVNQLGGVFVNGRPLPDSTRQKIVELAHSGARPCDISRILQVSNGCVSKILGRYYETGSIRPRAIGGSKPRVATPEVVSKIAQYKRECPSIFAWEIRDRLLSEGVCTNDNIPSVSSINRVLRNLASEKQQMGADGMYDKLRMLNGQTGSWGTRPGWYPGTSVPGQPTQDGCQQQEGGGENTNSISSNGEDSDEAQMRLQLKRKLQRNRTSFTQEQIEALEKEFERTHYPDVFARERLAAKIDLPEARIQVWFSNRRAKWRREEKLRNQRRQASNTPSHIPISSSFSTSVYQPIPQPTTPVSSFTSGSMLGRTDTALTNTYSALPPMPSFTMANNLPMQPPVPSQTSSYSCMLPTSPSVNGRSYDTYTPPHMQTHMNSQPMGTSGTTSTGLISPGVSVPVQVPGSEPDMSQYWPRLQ
Chain of Hypoxia-inducible factor 1-alpha (Homo sapiens) (Q16665 whole entry, looked up): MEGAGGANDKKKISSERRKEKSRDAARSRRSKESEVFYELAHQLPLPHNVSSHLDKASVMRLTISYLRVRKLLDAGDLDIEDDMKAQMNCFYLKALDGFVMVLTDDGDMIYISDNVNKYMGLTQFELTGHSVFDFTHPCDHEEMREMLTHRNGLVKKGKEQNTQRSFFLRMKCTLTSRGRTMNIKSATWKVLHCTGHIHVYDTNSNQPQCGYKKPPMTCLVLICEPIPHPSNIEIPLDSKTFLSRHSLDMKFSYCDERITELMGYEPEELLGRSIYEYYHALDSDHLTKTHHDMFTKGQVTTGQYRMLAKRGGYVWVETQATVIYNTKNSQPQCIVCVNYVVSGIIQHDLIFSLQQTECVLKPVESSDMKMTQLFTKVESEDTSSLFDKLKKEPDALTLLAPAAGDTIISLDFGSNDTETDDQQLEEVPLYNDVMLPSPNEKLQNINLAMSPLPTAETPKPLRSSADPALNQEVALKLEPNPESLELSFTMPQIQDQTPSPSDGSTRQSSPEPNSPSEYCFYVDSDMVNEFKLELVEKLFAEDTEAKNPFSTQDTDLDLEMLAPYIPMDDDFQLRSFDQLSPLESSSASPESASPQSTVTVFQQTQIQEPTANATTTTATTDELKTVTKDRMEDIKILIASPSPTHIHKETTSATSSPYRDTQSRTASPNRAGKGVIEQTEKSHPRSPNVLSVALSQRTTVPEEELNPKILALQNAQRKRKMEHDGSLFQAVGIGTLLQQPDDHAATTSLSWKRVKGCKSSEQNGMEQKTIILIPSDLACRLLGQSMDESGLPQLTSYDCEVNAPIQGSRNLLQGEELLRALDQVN
Chain of Transcription factor Sp1 (Homo sapiens) (P08047 whole entry, looked up): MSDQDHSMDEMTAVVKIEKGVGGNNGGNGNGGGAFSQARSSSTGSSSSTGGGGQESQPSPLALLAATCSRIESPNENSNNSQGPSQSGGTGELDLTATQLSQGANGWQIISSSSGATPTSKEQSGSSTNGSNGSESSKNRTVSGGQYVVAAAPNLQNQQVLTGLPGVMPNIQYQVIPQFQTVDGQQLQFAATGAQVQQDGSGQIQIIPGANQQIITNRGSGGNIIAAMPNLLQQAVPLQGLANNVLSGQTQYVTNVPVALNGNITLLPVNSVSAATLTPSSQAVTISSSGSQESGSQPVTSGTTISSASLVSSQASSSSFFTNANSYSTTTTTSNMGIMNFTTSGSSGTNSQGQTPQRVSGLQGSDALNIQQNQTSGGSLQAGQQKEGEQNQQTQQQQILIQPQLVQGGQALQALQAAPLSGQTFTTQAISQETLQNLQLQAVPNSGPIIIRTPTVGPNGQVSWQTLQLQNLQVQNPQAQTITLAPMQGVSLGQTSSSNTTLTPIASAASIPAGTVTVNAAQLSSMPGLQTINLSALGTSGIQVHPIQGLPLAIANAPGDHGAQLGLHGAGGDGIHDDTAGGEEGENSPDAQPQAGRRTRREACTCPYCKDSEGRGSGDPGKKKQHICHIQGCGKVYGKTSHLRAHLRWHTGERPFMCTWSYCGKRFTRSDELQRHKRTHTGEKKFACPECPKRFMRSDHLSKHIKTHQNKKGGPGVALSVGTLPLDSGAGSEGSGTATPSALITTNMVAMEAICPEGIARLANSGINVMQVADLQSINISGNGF
Chain of Hepatocyte nuclear factor 6 (Homo sapiens) (Q9UBC0 whole entry, looked up, the tested form may be a part): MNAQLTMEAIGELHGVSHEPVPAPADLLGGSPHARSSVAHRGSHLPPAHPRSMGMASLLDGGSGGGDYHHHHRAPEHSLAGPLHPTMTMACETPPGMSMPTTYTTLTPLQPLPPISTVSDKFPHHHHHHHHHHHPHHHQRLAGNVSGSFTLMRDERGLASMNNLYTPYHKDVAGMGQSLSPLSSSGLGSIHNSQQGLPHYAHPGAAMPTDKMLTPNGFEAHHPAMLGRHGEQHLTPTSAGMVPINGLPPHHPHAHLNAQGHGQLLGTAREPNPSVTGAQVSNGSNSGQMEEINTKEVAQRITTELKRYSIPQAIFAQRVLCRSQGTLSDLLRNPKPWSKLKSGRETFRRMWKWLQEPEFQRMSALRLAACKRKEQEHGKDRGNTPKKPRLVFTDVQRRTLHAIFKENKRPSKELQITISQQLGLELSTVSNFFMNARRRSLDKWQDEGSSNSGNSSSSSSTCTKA

On to `O=P(O)(O)CCC(F)(F)C(F)(F)C(F)(F)C(F)(F)C(F)(F)C(F)(F)F`, for which the molecule was classed as inactive in test [1], in test [2], in [3], in test [4], in test [5] and in [6]. In addition, the outcome in [7], in [8], in [9], in test [10], in test [11] and in [12] was inactive. The outcome in test [13], in test [14], in [15], in [16], in test [17] and in test [18] was inactive. Also, the molecule was called inactive in [19] and in test [20].

For the molecule `CCCCc1ccc2ccccc2c1S(=O)(=O)O`, the call in test [1], in test [2], in test [3], in test [4], in test [5] and in [6] was inactive. Further, the result in test [7], in test [8], in test [10], in [11], in [12] and in test [13] was inactive. Moreover, the call in [14], in [15], in test [16], in test [17], in [18] and in test [19] was inactive. Besides, the figures for the AC50 in test [9] and in test [20] were 2.52 µM (active) and 6.19 µM (active), respectively.

As to `COC(=O)CC(C(C)=O)C(=O)OC` (stereo not given), the outcome in [1], in [2], in test [3], in test [4], in [5] and in test [6] was inactive. Also, the result in [7], in [8], in test [9], in [10], in test [11] and in [12] was inactive. Further, the call in test [13], in test [14], in test [15], in test [16], in [17] and in test [18] was inactive. In addition, the outcome in [19] and in [20] was inactive.

Regarding `FC(F)(F)C1(F)C(F)(F)C(F)(F)C(F)(F)C(F)(C(F)(F)F)C1(F)F` (stereo not given), the outcome in test [1], in test [2], in test [3], in [4], in [5] and in [6] was inactive. Also, the result in test [7], in test [8], in test [9], in [10], in test [11] and in [12] was inactive. Also, the result in [13], in test [14], in [15], in test [16], in test [17] and in test [18] was inactive. The call in [19] and in [20] was inactive.

For the molecule `CN(CCO)S(=O)(=O)C(F)(F)C(F)(F)C(F)(F)C(F)(F)C(F)(F)C(F)(F)C(F)(F)C(F)(F)F`, the outcome in test [1], in [2], in [3], in test [4], in test [5] and in [6] was inactive. Also, the outcome in test [7], in test [8], in [9], in test [10], in [11] and in [12] was inactive. The call in test [13], in [14], in test [15], in test [16], in [17] and in test [18] was inactive. Besides, the result in test [19] and in test [20] was inactive.

As to `CC(C)(O)C(=O)c1ccccc1`, the result in test [1], in test [2], in test [3], in test [4], in test [5] and in test [6] was inactive. Also, the outcome in test [7], in test [8], in test [10], in [11], in test [12] and in test [13] was inactive. The molecule was called inactive in [14], in [15], in test [16], in test [17], in [18] and in test [19]. For the same molecule, the molecule was classed as inactive in test [20]. Besides, the AC50 (commonly the concentration at which the activity in the assay is half-maximal) in test [9] is 36.2 µM (active).
